Compound activity (PubChem BioAssay)
LmPK inh: blocks Leishmania mexicana pyruvate kinase activity. 290,000 compounds, 0.37% hits. Potency, µM (highest dose often 57.5 µM), for the others: top-dose activity change, negative = inhibition, hits mostly inhibitors. AID 1721. purified LmPK, Kinase-Glo ATP luminescence, 1 h; also: potency is read from the fitted curve at half-maximal effect; % is scaled to controls: 0 for no effect and ±100 for the full control effect
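Purified LmPK (0.1 nM) with 0.5 mM PEP and 0.1 mM ADP in imidazole buffer pH 7.2 with MgCl2/KCl, 1 h at room temperature. ATP formed was read by luciferase luminescence and normalized to no-enzyme and uninhibited controls.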
FBPA Giardia inh: blocks Giardia fructose-bisphosphate aldolase activity; A8B2U2; purified Giardia FBPA; Potency, µM (top dose mostly 59.6 µM), inactives show at the highest dose activity, negative = inhibition, actives largely listed as inhibitors; 290,000 compounds, 0.71% hits; also: potency is read from the fitted curve at half-maximal effect; % is scaled to controls: 0 for no effect and ±100 for the full control effect; nearly all actives have a fitted effect of over 55% in size
Target sequence (A8B2U2 whole entry, looked up): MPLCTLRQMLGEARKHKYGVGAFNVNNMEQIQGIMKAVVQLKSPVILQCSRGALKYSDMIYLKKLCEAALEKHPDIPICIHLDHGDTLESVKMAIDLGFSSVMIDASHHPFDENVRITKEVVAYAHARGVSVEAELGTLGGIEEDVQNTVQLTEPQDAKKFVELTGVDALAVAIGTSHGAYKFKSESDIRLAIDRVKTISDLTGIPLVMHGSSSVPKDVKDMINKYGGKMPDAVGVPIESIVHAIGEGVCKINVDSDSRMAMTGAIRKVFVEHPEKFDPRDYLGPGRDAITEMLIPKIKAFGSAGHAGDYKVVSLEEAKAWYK
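40 nM FBPA preincubated 10 min at RT with compound (up to 57.5 uM final), then substrate plus GAPDH/TPI/NAD/arsenate coupling and diaphorase/resazurin added. Fluorescence read after 20 min at RT, 525/598 nm.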
CHX counter: affects cycloheximide protein synthesis inhibition readout, counter-screen; cell reporter, cycloheximide protein synthesis inhibition counterscreen; max response, %; 300,000 compounds, 12% hits; in the data active = max response mostly above about 13%, no sharp cut-off; inactive = mostly below about 14%; also: read at 38.3 µM for the half of the compounds with a filed dose; 0% is about no effect
Shiga toxin inh: blocks Shiga toxin action in Vero cells | Vero cells, Shiga toxin protein synthesis inhibition reporter | 290,000 compounds, 9.2% hits | inhibition, % at 38.7 µM; in the data active = inhibition mostly above about 28%, no sharp cut-off; inactive = mostly below about 43%; also: 0% is about no effect
TbPYK inhibitor: inhibitors of Trypanosoma brucei pyruvate kinase | 410,000 compounds, 0.12% hits | Potency, µM (doses to about 76.8 µM), without a hit: top-dose activity, negative = inhibition, most hits filed as inhibitors | AID 624173 | Q57TT1 | TbPYK enzyme, Kinase-Glo Plus ATP luminescence, 45 min; also: potency is read from the fitted curve at half-maximal effect; % is scaled to controls: 0 for no effect and ±100 for the full control effect; nearly all actives have a fitted effect of over 50% in size
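T. brucei PYK with substrate was exposed to pin-transferred compounds across a concentration series, then started with 130 uM ADP (final). After 45 min at room temperature, Kinase-Glo Plus luminescence was read, normalized and curve-fitted.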
Sm TGR inh: blocks Schistosoma mansoni thioredoxin glutathione reductase. Q962Y6. Potency, µM (highest dose often 114 µM), without a hit: top-dose activity change, negative = inhibition, most hits filed as inhibitors. purified TGR, DTNB reduction, TNB absorbance 405 nm. 360,000 compounds, 3% hits; also: potency is read from the fitted curve at half-maximal effect; % is scaled to controls: 0 for no effect and ±100 for the full control effect; nearly all actives have a fitted effect of over 60% in size
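First, TGR (20 nM dispensed) and NADPH were mixed with compound. Second, a 15 min room-temperature incubation followed. Third, further NADPH and then DTNB were added to start the reaction. Finally, TNB absorbance was monitored kinetically.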
* marks the source's active call; other numbers are inactive results; [ ] = dose if it differs, or a comment. Only a selection was taken, and hits are over-represented in it overall. Unless noted, calls follow the shape of the dose curve; as a rule, active = well fitted curve in the direction sought with a large enough effect; inconclusive = small, poorly fitted or top-dose-only effect, or another doubt; inactive = no such curve, though single readings can be large; an effect the other way counts as inactive or inconclusive.

How did CC/C(=C\C(=O)c1cccnc1)Nc1ccc(C)c(C)c1 do in these assays?
LmPK inh: 4.9%; FBPA Giardia inh: 10.4%; CHX counter: 17.0*; Shiga toxin inh: 51.6*; TbPYK inhibitor: -5.8%; Sm TGR inh: -1.3%

What do the screens show for `NNc1nc2c(Cl)c(Cl)ccc2s1`?
LmPK inh: -5.6%; FBPA Giardia inh: -20.4%; CHX counter: 25.1*; Shiga toxin inh: 30.3*; TbPYK inhibitor: -10.2%; Sm TGR inh: 0.0%

Results for Cc1ccc(C(=O)Nc2cccc3ccccc23)o1 ?
TbPYK inhibitor: 0.6%

How did N#C/C(=C\c1ccccc1)C(=O)Nc1sc2c(c1C(N)=O)CCC2 do in these assays?
TbPYK inhibitor: 1.9%; Sm TGR inh: -14.0%

What do the screens show for `COc1ccc(C(=O)Nc2nnc(SCC(=O)NC3CCCC3)s2)c(OC)c1`?
LmPK inh: 8.7%; FBPA Giardia inh: -1.5%; CHX counter: 41.6*; Shiga toxin inh: 96.0*; TbPYK inhibitor: 8.3%; Sm TGR inh: 4.7%

Results for COc1ccccc1/C=C/c1nc(C#N)c(NCc2ccccc2)o1 ?
TbPYK inhibitor: -4.9%; Sm TGR inh: 2.3%

Results for Cc1cccc(NCC(=O)N/N=C\c2ccc[nH]2)c1 ?
LmPK inh: -1.2%; FBPA Giardia inh: -8.2%; CHX counter: 0.5; Shiga toxin inh: -11.7; TbPYK inhibitor: 2.4%; Sm TGR inh: 8.7%

Results for CC(C)c1cccc(-c2csc(C(O)c3cccc(Cl)c3)n2)c1 (stereo not drawn) ?
TbPYK inhibitor: 2.5%

How did Cc1ccc(Cl)cc1NC(=O)c1ccc(-c2nc(CSc3ccccc3)c(C)o2)cc1 do in these assays?
TbPYK inhibitor: 1.2%; Sm TGR inh: -5.4%

How did CC(=O)c1sc(Nc2nc3cc4c(cc3s2)OCO4)nc1C do in these assays?
LmPK inh: -0.4%; FBPA Giardia inh: -2.0%; CHX counter: 26.5; Shiga toxin inh: 74.2*; TbPYK inhibitor: -4.0%; Sm TGR inh: inconclusive

How did CCc1ccc(NC(=O)CCc2ccc(CC)o2)cc1 do in these assays?
LmPK inh: 2.1%; FBPA Giardia inh: 2.7%; CHX counter: 14.0*; TbPYK inhibitor: -0.3%; Sm TGR inh: 0.0%

Results for Cn1nnc2c(NCCc3ccccc3)ncnc21 ?
TbPYK inhibitor: 18.0%; Sm TGR inh: 4.0%

How did CC(Oc1ccccc1F)C(=O)Nc1ccc2ccccc2c1 (stereo not drawn) do in these assays?
LmPK inh: 1.3%; FBPA Giardia inh: -7.2%; CHX counter: 45.1*; Shiga toxin inh: 79.7*; TbPYK inhibitor: 1.4%; Sm TGR inh: 5.0%

Results for CC1(C)CC(=O)C2=C(C1)Nc1ccccc1NC2c1nc2ccccc2[nH]1 (stereo not drawn) ?
LmPK inh: 0.3%; FBPA Giardia inh: inconclusive; CHX counter: 42.0*; Shiga toxin inh: 118.3*; TbPYK inhibitor: 3.0%; Sm TGR inh: -2.6%

How did COc1cccc(-c2cncnc2NCc2cccs2)c1 do in these assays?
FBPA Giardia inh: 11.7%

Results for Clc1ccccc1Cn1nc(-c2ccccc2)nc1-c1ccccc1 ?
LmPK inh: -4.1%; FBPA Giardia inh: 2.0%; CHX counter: 17.5*; Shiga toxin inh: 12.9; TbPYK inhibitor: -4.6%; Sm TGR inh: 5.1%

What do the screens show for `CCc1ccc(/C(C)=N\Nc2ccc([N+](=O)[O-])cc2)cc1`?
LmPK inh: 0.3%; FBPA Giardia inh: -6.4%; CHX counter: 18.6*; Shiga toxin inh: 37.0; TbPYK inhibitor: -4.9%; Sm TGR inh: -0.1%

Results for Cc1ccc(S(=O)(=O)NC(=O)NCCCCNC(=O)NS(=O)(=O)c2ccc(C)cc2)cc1 ?
LmPK inh: -0.9%; FBPA Giardia inh: -1.2%; CHX counter: -3.5; Shiga toxin inh: -10.5; TbPYK inhibitor: 4.1%; Sm TGR inh: 0.0%

What do the screens show for `COc1ccc(/C(N)=C/C(=O)C(C)(C)C)cc1`?
LmPK inh: -2.9%; FBPA Giardia inh: 2.0%; CHX counter: 18.8*; Shiga toxin inh: 60.2; TbPYK inhibitor: -4.7%; Sm TGR inh: 7.8%

Results for O=C(Cc1cccs1)N/N=C/C=C\c1ccccc1[N+](=O)[O-] ?
LmPK inh: 4.5%[11.5 µM]; FBPA Giardia inh: -0.9%; CHX counter: 32.7*; Shiga toxin inh: 84.7*; TbPYK inhibitor: -6.1%; Sm TGR inh: 3.7%

What do the screens show for `COC(=O)c1ccccc1OC(=O)c1cc2ccccc2oc1=O`?
LmPK inh: -7.7%; FBPA Giardia inh: -4.4%; CHX counter: 28.8*; Shiga toxin inh: 51.9*; TbPYK inhibitor: -1.2%; Sm TGR inh: 0.0%

How did Cc1ccc(Sc2ccc(N3CCC(C(=O)Nc4ccc(Cl)cc4)CC3)nn2)cc1 do in these assays?
TbPYK inhibitor: 3.2%; Sm TGR inh: 9.2%

How did CCC(=O)NC(=S)Nc1ccccc1F do in these assays?
LmPK inh: 0.0%; FBPA Giardia inh: 11.0%; CHX counter: 6.1; Shiga toxin inh: 27.0; TbPYK inhibitor: 0.1%; Sm TGR inh: 2.3%

What do the screens show for `CCn1c(C)nc2cc(C(=O)N/N=C/c3ccccc3C)ccc21`?
LmPK inh: -1.9%; FBPA Giardia inh: 0.8%; CHX counter: 40.5*; Shiga toxin inh: 133.2*; TbPYK inhibitor: 1.3%; Sm TGR inh: 16.0%

Results for CC(C)Oc1ccc(C(=O)Nc2ccc(N(C)C)cc2)cc1 ?
LmPK inh: 4.0%; FBPA Giardia inh: 3.9%; CHX counter: 25.3*; Shiga toxin inh: 89.9*; TbPYK inhibitor: inconclusive; Sm TGR inh: -6.0%

What do the screens show for `CC(=O)c1sc(NC(=O)c2ccc(F)c(F)c2)nc1C`?
LmPK inh: -10.5%; FBPA Giardia inh: -1.6%; CHX counter: 9.4; Shiga toxin inh: 41.0; TbPYK inhibitor: 0.1%; Sm TGR inh: 5.1%

Results for Cc1c(C)c2c(c(C)c1OC(=O)CCC(=O)OCCO)CC[C@](C)(CCC[C@H](C)CCC[C@H](C)CCCC(C)C)O2 ?
TbPYK inhibitor: 3.9%

Results for Nc1ccc2oc(-c3ccccn3)nc2c1 ?
LmPK inh: inconclusive; FBPA Giardia inh: inconclusive; CHX counter: 33.9*; Shiga toxin inh: 71.3*; TbPYK inhibitor: -10.8%; Sm TGR inh: -5.8%

How did COc1ccccc1/C=N/OC(=O)c1ccc(C)cc1 do in these assays?
LmPK inh: -2.9%; FBPA Giardia inh: 0.2%; CHX counter: 11.3*; Shiga toxin inh: 15.7; TbPYK inhibitor: -0.7%; Sm TGR inh: -0.1%

How did C=C1C(n2cnc3c(=O)[nH]c(N)nc32)C[C@H](O)[C@H]1CO (stereo partly drawn) do in these assays?
TbPYK inhibitor: 0.3%

Results for CC1CN(C(NC(=O)c2ccccc2)C(Cl)(Cl)Cl)CC(C)O1 (stereo not drawn) ?
LmPK inh: -0.4%; FBPA Giardia inh: 4.1%; CHX counter: -3.8; Shiga toxin inh: 8.9; TbPYK inhibitor: -0.1%; Sm TGR inh: 20µM*
